Only a selection was taken, and the strongest signals are over-represented in it overall.
Tests used:
Assay in all cases: glycan array binding signal (z-score within array); higher = stronger binding
Details in all cases: glycan notation: IUPAC condensed, linker removed
Gal(a1-3)GalNAc = biological target: Gal(a1-3)GalNAc
Method in brief: (§1)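 The binding signal is a Z-score computed within each array. Data were drawn from 3228 arrays in the Consortium for Functional Glycomics database, restricted to those with a known protein sequence. Scores were averaged over arrays of the same protein sequence at different concentrations or buffers, and over linkers, and negative values can be taken as non-binding.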

Gal(a1-4)Gal(b1-4)Glc = biological target: Gal(a1-4)Gal(b1-4)Glc
Method in brief: as §1

[1] = biological target: Gal(b1-3)GalNAc(b1-4)Gal(b1-4)Glc
Method in brief: as §1

[2] = biological target: Gal(b1-4)GalNAc(a1-3)[Fuc(a1-2)]Gal(b1-4)GlcNAc
Method in brief: as §1

[3] = biological target: Gal(b1-4)GlcNAc(b1-3)[Gal(b1-4)GlcNAc(b1-6)]GalNAc
Method in brief: as §1

[4] = biological target: Gal3S(b1-3)[Fuc(a1-4)]GlcNAc
Method in brief: as §1

Gal6S(b1-4)Glc6S = biological target: Gal6S(b1-4)Glc6S
Method in brief: as §1

Glc(a1-4)Glc = biological target: Glc(a1-4)Glc
Method in brief: as §1

[5] = biological target: GlcNAc(b1-2)Gal(b1-3)GalNAc
Method in brief: as §1

[6] = biological target: Neu5Ac(a2-3)[GalNAc(b1-4)]Gal(b1-4)Glc
Method in brief: as §1

[7] = biological target: Neu5Ac(a2-6)Gal(b1-4)GlcNAc(b1-3)Gal(b1-4)[Fuc(a1-3)]GlcNAc(b1-3)Gal(b1-4)[Fuc(a1-3)]GlcNAc
Method in brief: as §1

[8] = biological target: Neu5Ac(a2-8)Neu5Ac(a2-8)Neu5Ac(a2-3)Gal(b1-4)Glc
Method in brief: as §1

[9] = biological target: Neu5Gc(a2-3)Gal(b1-3)GlcNAc
Method in brief: as §1

[10] = biological target: Neu5Gc(a2-3)Gal(b1-4)[Fuc(a1-3)]GlcNAc
Method in brief: as §1

[11] = biological target: Gal(b1-3)[GlcNAc(b1-6)]GalNAc
Method in brief: as §1

[12] = biological target: Gal(b1-4)GlcNAc(b1-3)Gal(b1-4)GlcNAc(b1-3)Gal(b1-4)GlcNAc
Method in brief: as §1

Gal3S(b1-4)Glc = biological target: Gal3S(b1-4)Glc
Method in brief: as §1

Gal6S(b1-4)Glc = biological target: Gal6S(b1-4)Glc
Method in brief: as §1

Glc(b1-6)Glc = biological target: Glc(b1-6)Glc
Method in brief: as §1

Man(a1-2)Man(a1-3)Man = biological target: Man(a1-2)Man(a1-3)Man
Method in brief: as §1

[13] = biological target: Man(a1-2)Man(a1-3)[Man(a1-2)Man(a1-6)]Man
Method in brief: as §1

[14] = biological target: Neu5Ac(a2-3)Gal(b1-3)[Neu5Ac(a2-3)Gal(b1-4)]GlcNAc
Method in brief: as §1

[15] = biological target: Neu5Ac(a2-3)[GalNAc(b1-4)]Gal(b1-4)GlcNAc
Method in brief: as §1

[16] = biological target: Neu5Ac(a2-3)[Neu5Ac(a2-6)]GalNAc
Method in brief: as §1

B1: IRp60B (Homo sapiens), Q9UGN4-3 (protein)
chain: MWLPWALLLLWVPAGDHSELSQNPKQAATQSELHYANLELLMWPLQEKPAPPREVEVEYSTVASPREELHYASVVFDSNTNRIAAQRPREEEPDSDYSVIRKT
glycan array binding signal (z-score) (Gal(a1-3)GalNAc): 0.074
glycan array binding signal (z-score) (Gal(a1-4)Gal(b1-4)Glc): 5.38
glycan array binding signal (z-score) [1]: 2.68
glycan array binding signal (z-score) [2]: -0.378
glycan array binding signal (z-score) [3]: 4.42
glycan array binding signal (z-score) [4]: 4.5
glycan array binding signal (z-score) (Gal6S(b1-4)Glc6S): -0.421
glycan array binding signal (z-score) (Glc(a1-4)Glc): -0.26
glycan array binding signal (z-score) [5]: -0.44
glycan array binding signal (z-score) [6]: -0.323
glycan array binding signal (z-score) [7]: 1.2
glycan array binding signal (z-score) [8]: 1.18
glycan array binding signal (z-score) [9]: -0.475
glycan array binding signal (z-score) [10]: -0.107

B2: Hip/Pap (Homo sapiens), Q06141 (protein)
chain: MLPPMALPSVSWMLLSCLMLLSQVQGEEPQRELPSARIRCPKGSKAYGSHCYALFLSPKSWTDADLACQKRPSGNLVSVLSGAEGSFVSSLVKSIGNSYSYVWIGLHDPTQGTEPNGEGWEWSSSDVMNYFAWERNPSTISSPGHCASLSRSTAFLRWKDYNCNVRLPYVCKFTD
glycan array binding signal (z-score) [11]: -0.159
glycan array binding signal (z-score) [12]: -0.173
glycan array binding signal (z-score) (Gal3S(b1-4)Glc): 0.278
glycan array binding signal (z-score) (Gal6S(b1-4)Glc): -0.162
glycan array binding signal (z-score) (Glc(a1-4)Glc): 0.806
glycan array binding signal (z-score) (Glc(b1-6)Glc): 0.091
glycan array binding signal (z-score) [5]: -0.099
glycan array binding signal (z-score) (Man(a1-2)Man(a1-3)Man): -0.027
glycan array binding signal (z-score) [13]: 0.58
glycan array binding signal (z-score) [14]: 0.71
glycan array binding signal (z-score) [15]: -0.173
glycan array binding signal (z-score) [16]: -0.168

From the supplement of paper PMC8728848
